LEDGF integ inh: blockers of LEDGF/p75-dependent integrase strand transfer – biochemical, TR-FRET, high throughput, primary screen; HIV-1 integrase (with human LEDGF/p75); TR-FRET IN-LEDGF/p75 DNA integration, Eu/Cy5; inhibition, % at 3.7 µM; 0.64% of 370,000 active; AID 743269, 2014;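 active means inhibition above the screen-wide mean plus 3 SD, cut at about 13% in these data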;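 further: signal is the Cy5 over europium emission ratio at 671 and 618 nm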
PG9 Ab binder: binders of HIV-1 gp120 antibody PG9, primary screen, biochemical, TR-FRET. TR-FRET gp120-PG9 antibody binding. inhibition, % at 6.7 µM. 0.43% of 360,000 active; in the data active means inhibition above about 8.5%
MBD2 inh: inhibitors of MBD2 binding to methylated DNA, primary screen, biochemical, TR-FRET, DNA-binding domain, human; MBD2 binding to methylated oligonucleotide; 0.31% of 370,000 active; inhibition, % at 4.4 µM; Methyl-CpG-binding domain protein 2 (Homo sapiens), Q9UBB5; in the data active means inhibition above about 13%
Target sequence (Q9UBB5 whole entry, looked up, the tested form may be a part): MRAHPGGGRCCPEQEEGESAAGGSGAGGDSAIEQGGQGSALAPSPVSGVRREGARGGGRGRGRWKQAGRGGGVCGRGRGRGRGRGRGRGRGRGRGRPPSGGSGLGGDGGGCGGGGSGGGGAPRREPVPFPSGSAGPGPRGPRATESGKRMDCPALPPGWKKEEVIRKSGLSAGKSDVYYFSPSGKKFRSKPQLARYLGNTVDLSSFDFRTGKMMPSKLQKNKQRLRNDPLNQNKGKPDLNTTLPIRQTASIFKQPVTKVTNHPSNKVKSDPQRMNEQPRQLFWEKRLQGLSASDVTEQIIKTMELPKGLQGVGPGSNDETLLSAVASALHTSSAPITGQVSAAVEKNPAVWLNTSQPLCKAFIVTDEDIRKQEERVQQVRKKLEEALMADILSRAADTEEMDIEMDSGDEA
UHRF1 MBD2 ctr: UHRF1 methylated DNA binding inhibitors, primary screen, counter-screen for MBD2 inhibitor project, biochemical, TR-FRET, human UHRF1, single concentration; E3 ubiquitin-protein ligase UHRF1 (Homo sapiens), Q96T88; UHRF1 binding to methylated oligo; inhibition, % at 4.4 µM; 0.75% of 370,000 active; AID 687016, 2013; in the data active means inhibition above about 21%;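 further: UHRF1 SRA domain binding a hemimethylated CpG hairpin DNA probe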
DNMT1 inh: human DNMT1 methyltransferase inhibitors, primary screen, biochemical, molecular beacon, fluorescence, HinP1I cleavage, uHTS. DNA (cytosine-5)-methyltransferase 1 (Homo sapiens), P26358. 0.83% of 360,000 active. inhibition (reported as % activation of signal), % at 10 µM; in the data active means inhibition above about 50%
rCAG binder: binders of r(CAG) RNA repeats, primary screen, biochemical, fluorescence. 1.3% of 370,000 active. inhibition, % at 3 µM. r(CAG) RNA repeat, TO-PRO-1 dye displacement fluorescence. AID 651821, 2012;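 active means inhibition above the plate cutoff, the mean of all test compounds on that plate plus 3 SD, cut at about 35% in these data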;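 further: higher means more dye released from RNA so lower well fluorescence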
DNMT1 confirm: DNMT1 methyltransferase inhibitor retest, confirmation, biochemical, molecular beacon, fluorescence, single concentration. shares compounds with DNMT1 inh. DNMT1 molecular beacon HinP1I cleavage. inhibition, % at 10 µM. 8% of 2,300 active. AID 602385, 2012;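 active means average inhibition of at least 30% in the single-concentration confirmation test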
DNMT1 interf: shows spectral interference in the DNMT1 beacon assay. shares compounds with DNMT1 inh. DNMT1 molecular beacon spectral interference counterscreen, fluorescence 485/520. activation (fluorescence interference), % at 10 µM. 1% of 2,300 active. AID 602387;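 active means activation of at least 30% at 10 µM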;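 further: DNMT1 catalytic domain with a HinP1I cleavage step and a FAM/dabcyl DNA beacon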
Hits are given with their value. Sampled rows, rich in hits. Any-hit rate of the full collection: about 3.5%.

What do the screens show for `Cc1ccc(/C=C/C(=O)O)cc1S(=O)(=O)Nc1ccc(C(=O)O)cc1`?
LEDGF integ inh: inactive; PG9 Ab binder: inactive; MBD2 inh: inactive; UHRF1 MBD2 ctr: inactive; DNMT1 inh: 67; rCAG binder: inactive; DNMT1 confirm: inactive; DNMT1 interf: inactive

Results for Clc1ccc(-c2cc3nc(NCc4cccc(Cl)c4)ccn3n2)cc1 ?
LEDGF integ inh: inactive; PG9 Ab binder: inactive; MBD2 inh: inactive; UHRF1 MBD2 ctr: inactive; DNMT1 inh: 79; rCAG binder: inactive; DNMT1 confirm: inactive; DNMT1 interf: inactive

What do the screens show for `N#Cc1c(N)n(CCc2ccc(F)cc2)c2nc3ccccc3nc12`?
LEDGF integ inh: inactive; PG9 Ab binder: inactive; MBD2 inh: inactive; UHRF1 MBD2 ctr: inactive; DNMT1 inh: 71; rCAG binder: inactive; DNMT1 confirm: inactive; DNMT1 interf: inactive

Results for COc1cccc(C2c3c(-c4cc(Cl)c(C)cc4O)n[nH]c3C(=O)N2Cc2cccnc2)c1 (stereo not given) ?
LEDGF integ inh: inactive; PG9 Ab binder: inactive; MBD2 inh: inactive; UHRF1 MBD2 ctr: inactive; DNMT1 inh: 98.1; rCAG binder: inactive; DNMT1 confirm: inactive; DNMT1 interf: inactive

Results for COCCNC(=O)C1(C)CCCN(Cc2cc(C(F)(F)F)ccc2Cl)C1 (stereo not given) ?
LEDGF integ inh: inactive; PG9 Ab binder: inactive; MBD2 inh: inactive; UHRF1 MBD2 ctr: inactive; DNMT1 inh: inactive; rCAG binder: inactive

What do the screens show for `O=C(Nc1ccc(N2CCCC2)cc1)c1cc(Br)ccc1Cl`?
LEDGF integ inh: inactive; PG9 Ab binder: inactive; MBD2 inh: inactive; UHRF1 MBD2 ctr: inactive; DNMT1 inh: 50; rCAG binder: inactive; DNMT1 confirm: inactive; DNMT1 interf: inactive

What do the screens show for `Cc1ccc(/C=C2\SC(N3CCN(C(c4ccccc4)c4ccccc4)CC3)=NC2=O)o1`?
LEDGF integ inh: inactive; PG9 Ab binder: inactive; MBD2 inh: inactive; UHRF1 MBD2 ctr: inactive; DNMT1 inh: 79; rCAG binder: inactive; DNMT1 confirm: inactive; DNMT1 interf: inactive

What do the screens show for `CC(=O)Nc1ccc(SCC(=O)c2cc(C)ccc2C)cc1`?
LEDGF integ inh: inactive; PG9 Ab binder: inactive; MBD2 inh: inactive; UHRF1 MBD2 ctr: inactive; DNMT1 inh: 86; rCAG binder: inactive; DNMT1 confirm: inactive; DNMT1 interf: inactive

Results for Clc1cccc(CNc2ccn3nc(-c4ccccc4)cc3n2)c1 ?
LEDGF integ inh: inactive; PG9 Ab binder: inactive; MBD2 inh: inactive; UHRF1 MBD2 ctr: inactive; DNMT1 inh: inactive; rCAG binder: inactive

What do the screens show for `Cc1ccccc1CC(=O)NCCN1CCCCC1`?
LEDGF integ inh: inactive; PG9 Ab binder: inactive; MBD2 inh: inactive; UHRF1 MBD2 ctr: inactive; DNMT1 inh: 80; rCAG binder: inactive; DNMT1 confirm: inactive; DNMT1 interf: inactive

What do the screens show for `CC(=O)c1ccc(NC(=O)CSc2ccc(-c3ccc(-n4cccn4)cc3)nn2)cc1`?
LEDGF integ inh: inactive; PG9 Ab binder: inactive; MBD2 inh: inactive; UHRF1 MBD2 ctr: inactive; DNMT1 inh: 71; rCAG binder: inactive; DNMT1 confirm: inactive; DNMT1 interf: inactive

What do the screens show for `COc1ccc(NC(=O)CSc2nc3[nH]ncc3c(=O)n2-c2ccccc2C)cc1OC`?
LEDGF integ inh: inactive; PG9 Ab binder: inactive; MBD2 inh: inactive; UHRF1 MBD2 ctr: inactive; DNMT1 inh: inactive; rCAG binder: inactive

Results for Cc1ccc(/C=N/NS(=O)(=O)c2ccc([N+](=O)[O-])cc2)o1 ?
LEDGF integ inh: inactive; PG9 Ab binder: inactive; MBD2 inh: inactive; UHRF1 MBD2 ctr: inactive; DNMT1 inh: inactive; rCAG binder: inactive

Results for CCc1ccccc1OCC(=O)Nc1cc(S(=O)(=O)N2CCOCC2)ccc1N1CCCCC1 ?
LEDGF integ inh: inactive; PG9 Ab binder: inactive; MBD2 inh: inactive; UHRF1 MBD2 ctr: inactive; DNMT1 inh: inactive; rCAG binder: inactive

Results for COC(=O)[C@H]1C[C@@]2(N3CCCCC3)c3ccccc3N(S(=O)(=O)c3ccccc3)[C@H]2N1 ?
LEDGF integ inh: inactive; MBD2 inh: inactive; UHRF1 MBD2 ctr: inactive; rCAG binder: inactive

What do the screens show for `CC(C)c1ccc(NC(=O)C(c2ccccc2)N2CCN(C=O)CC2)cc1` (stereo not given)?
LEDGF integ inh: inactive; PG9 Ab binder: inactive; MBD2 inh: inactive; UHRF1 MBD2 ctr: inactive; DNMT1 inh: inactive; rCAG binder: inactive

Results for Nn1c(SCC(=O)N2CCOCC2)nnc1-c1cc(-c2ccc(F)cc2)n[nH]1 ?
LEDGF integ inh: inactive; MBD2 inh: inactive; UHRF1 MBD2 ctr: inactive; rCAG binder: inactive

How did O=C(CC1CCCC1)N1CC[C@H]2[C@H](CCCN2Cc2ccc(F)cc2)C1 do in these assays?
LEDGF integ inh: inactive; MBD2 inh: inactive; UHRF1 MBD2 ctr: inactive; rCAG binder: inactive

How did O=C(/C=C/[C@H]1O[C@@H](n2ccc(=O)[nH]c2=O)[C@H](O)[C@@H]1O)NCCCc1ccccc1 do in these assays?
LEDGF integ inh: inactive; PG9 Ab binder: inactive; MBD2 inh: inactive; UHRF1 MBD2 ctr: inactive; DNMT1 inh: 80; rCAG binder: inactive; DNMT1 confirm: inactive; DNMT1 interf: inactive

Results for CSc1ncc(Cl)c(C(=O)Nc2cccc(C)c2)n1 ?
LEDGF integ inh: inactive; PG9 Ab binder: inactive; MBD2 inh: inactive; UHRF1 MBD2 ctr: inactive; DNMT1 inh: inactive; rCAG binder: inactive

How did O=C(O)c1cc(-c2ccco2)nc2ccccc12 do in these assays?
LEDGF integ inh: inactive; PG9 Ab binder: inactive; MBD2 inh: inactive; UHRF1 MBD2 ctr: inactive; DNMT1 inh: 60.7; rCAG binder: inactive; DNMT1 confirm: inactive; DNMT1 interf: inactive

What do the screens show for `CCNC(=O)C1CCCN(C(=O)c2ccc3c(c2)CCO3)CC1` (stereo not given)?
LEDGF integ inh: inactive; PG9 Ab binder: inactive; MBD2 inh: inactive; UHRF1 MBD2 ctr: inactive; DNMT1 inh: inactive; rCAG binder: inactive

Screening results deposited in PubChem by several laboratories.
